Assay outcomes deposited in PubChem by National Center for Advancing Translational Sciences (NCATS).
An excerpt weighted towards active compounds, which were near 15% of everything screened.
HCV inh: inhibitors of hepatitis C virus infection; 340,000 tested, 3.4% active; Huh7.5.1 HCVcc-Cre infection, luciferase reporter, 44 h; AID 651820; Potency, µM (doses to about 41.8 µM), usual class: inhibitors
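A cell-based infection assay in which seeded cells (1,000 per well) receive test compound after 4 h, are inoculated with HCVcc-Cre at approximately 0.5 moi, and are incubated 44 h before luminescence detection.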
HCMV antiviral: blocks human cytomegalovirus replication. HFF cells, HCMV-luciferase reporter, 72 h; active compounds read low. activity change, negative = inhibition, % at 57.5 µM. AID 1259415. 410,000 tested, 4.5% active; in the data active = activity change below about -60%; inconclusive = no clear call, values can overlap the other calls; inactive = above about -39%
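After 16 h attachment at 37C, HFF cells received test compound and HCMV-luciferase (1 PFU/cell); reporter luminescence read 72 h later, data normalized against buffer-only and known inhibitor Salinomycin.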
SARS PLpro yeast: SARS-CoV PLP inhibition in yeast; AID 485353; S. cerevisiae expressing SARS-CoV PLpro, growth rescue; 330,000 tested, 0.19% active; Potency, µM (highest dose often 32.9 µM), hits mostly activators; calls by dose curve; also: nearly all actives have a fitted effect of over 55% in size
Pf growth 48h: inhibits P. falciparum growth in the first generation, 48 h | 310,000 tested, 5.9% active | P. falciparum luciferase growth in erythrocytes, 48 h | Potency, µM (series often up to 28.7 µM), usual class: inhibitors | AID 504832
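Growth was read as firefly luciferase luminescence after a 48 h, 37 C, 5% CO2 exposure of compounds to reporter-bearing P. falciparum cultures (0.1% parasitemia, 2% hematocrit final) in Albumax-supplemented RPMI 1640.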
Sm TGR inh: inhibitors of Schistosoma mansoni thioredoxin glutathione reductase; Q962Y6; purified TGR, DTNB reduction, TNB absorbance 405 nm; Potency, µM (highest dose often 114 µM), hits mostly inhibitors; 360,000 tested, 3% active; AID 485364; also: nearly all actives have a fitted effect of over 60% in size
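TGR 20 nM + NADPH 100 uM (dispensed conc.), cpd preinc 15 min RT; start with NADPH (500 uM addition) then DTNB (15 mM addition). Kinetic TNB absorbance, 405 nm filter. Four-parameter Hill fit across titration.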
Pf growth 96h: P. falciparum growth inhibition at 96 hour, primary screen for plastid delayed-death inhibitors. P. falciparum luciferase reporter growth, 96 h. 320,000 tested, 6.9% active. Potency, µM (titrated, usually from 28.7 µM), usual class: inhibitors
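Cell-based qHTS: luciferase-tagged P. falciparum in erythrocytes (2% hematocrit, 0.05% parasitemia final) incubated with compounds for 96 hours, 37 C, 5% CO2; luciferase detection reagent then added and luminescence measured.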
Each line names hits and unclear results; the compound was inactive in the other large screens. Unless noted, calls follow the shape of the dose curve; as a rule, active = well fitted curve in the direction sought with a large enough effect; inconclusive = small, poorly fitted or top-dose-only effect, or another doubt; inactive = no such curve, though single readings can be large; an effect the other way counts as inactive or inconclusive.

CCN1CCN(Cc2ccc(NC(=O)c3cc(NC(=O)C(=O)c4c[nH]c5ccccc45)cc(OC)c3)cc2C(F)(F)F)CC1	HCMV antiviral -100.8, Pf growth 48h 0.37µM, Pf growth 96h 0.131µM
Cc1c(NC(=O)c2ccc(NS(=O)(=O)c3cccc([N+](=O)[O-])c3)cc2)c(=O)n(-c2ccccc2)n1C	none (no result: SARS PLpro yeast, Pf growth 48h, Sm TGR inh, Pf growth 96h)
Cc1ccc(NC(=O)COc2cccc(C)c2C)cc1S(=O)(=O)N1CCCCCC1	HCV inh 6.31µM, HCMV antiviral inconclusive, Pf growth 48h inconclusive, Pf growth 96h inconclusive
CCCCCCCCCCOc1cc2c(=O)c(C(=O)OCC)c[nH]c2cc1OCC	Pf growth 48h 0.0015µM (no result: HCV inh, HCMV antiviral, SARS PLpro yeast, Sm TGR inh)
C=C(C)CSc1nc2sc3c(c2c(=O)n1-c1ccccc1)CC(C(C)C)OC3 (stereo unspecified)	none (no result: HCV inh, SARS PLpro yeast, Pf growth 48h, Pf growth 96h)
OC1(c2ccc(Cl)cc2)CN(c2ccccc2)C2=[N+]1CCS2 (stereo unspecified)	HCV inh 12.6µM, Pf growth 48h inconclusive, Pf growth 96h inconclusive
COc1ccc(C)cc1NC(=O)c1cn(C)c(=O)c2cc(OC)c(OC)cc12	none (no result: HCV inh, SARS PLpro yeast, Pf growth 48h, Pf growth 96h)
COC(=O)C1=COC(C)C2CN3CCc4c([nH]c5ccccc45)C3CC12 (stereo unspecified)	Pf growth 48h inconclusive, Sm TGR inh 79µM (no result: HCMV antiviral, Pf growth 96h)
O=C(Nc1ccc(F)c([N+](=O)[O-])c1)c1cccs1	Pf growth 96h inconclusive
Cc1nnc(C)c2c(C)n(-c3ccc4ncccc4c3)c(C)c12	Pf growth 48h inconclusive (no result: Sm TGR inh)
Cc1nc(NC(=O)CCN2C(=O)C3CC=CCC3C2=O)sc1C (stereo unspecified)	SARS PLpro yeast inconclusive
NS(=O)(=O)c1ccc(CNC(=S)NCc2ccc(F)cc2)cc1	Pf growth 96h 10µM
CCOC(=O)c1cc2sc(C)cc2n1CC(=O)Nc1ccc2c(c1)OCCO2	HCV inh inconclusive, HCMV antiviral inconclusive, Pf growth 96h 0.74µM
COc1cc(/C=C/C(=O)OC2CC3CCC2(C)C3(C)C)ccc1O (stereo unspecified)	HCV inh inconclusive, HCMV antiviral -103, Pf growth 48h inconclusive
O=C(Cc1c(F)cccc1Cl)NNC(=O)c1cccs1	none (no result: Pf growth 48h, Sm TGR inh, Pf growth 96h)
CC1(Cc2cc(Cl)ccc2C(F)(F)F)C(=O)Nc2cc(C(F)(F)F)ccc21 (stereo unspecified)	none (no result: HCV inh, SARS PLpro yeast, Pf growth 48h, Sm TGR inh, Pf growth 96h)
O=[N+]([O-])c1ccccc1S(=O)(=O)Nc1ccn(Cc2c(F)cccc2Cl)n1	Pf growth 96h inconclusive
CCOc1cc(/C=N/NC(=O)Cn2nc([N+](=O)[O-])cc2C)cc(Br)c1OCc1ccccc1F	HCMV antiviral -96.2 (no result: Pf growth 48h)
CCOc1ccc(NC(=O)c2cc3cc(C)ccc3n2C)cc1	none (no result: HCV inh, SARS PLpro yeast, Pf growth 48h, Pf growth 96h)
COC(=O)c1nn(-c2ccccc2)c(=O)cc1O	HCMV antiviral inconclusive
CCN1CCN(c2cc(C)c3cc(NC(=O)/C=C/c4cccc(Cl)c4)ccc3n2)CC1	HCMV antiviral -101.4 (no result: HCV inh, SARS PLpro yeast, Pf growth 48h, Pf growth 96h)
COC(=O)C1=C(c2ccc(-c3ccccc3)c(F)c2)C[C@@H]2CC[C@H]1N2C(=O)N1CCCC1	HCV inh 2.8µM, HCMV antiviral -72, Pf growth 48h 15µM, Pf growth 96h inconclusive
Cc1c(Cl)ccc2c(C(=O)NC(C)c3ccncc3)cc(-c3ccncc3)nc12 (stereo unspecified)	Pf growth 48h 4.1µM (no result: HCV inh, HCMV antiviral)
COc1ccc(/C=C(/C#N)c2nc(-c3ccc(-c4ccccc4)cc3)cs2)cc1	none (no result: HCV inh, SARS PLpro yeast, Pf growth 48h, Pf growth 96h)
Cc1csc(=O)n1CC(=O)OC(C)C(=O)Nc1ccc(N(C)C)cc1 (stereo unspecified)	none (no result: SARS PLpro yeast, Pf growth 48h, Sm TGR inh, Pf growth 96h)
CN1/C(=C\C(=O)c2cncc(Br)c2)C(C)(C)c2ccccc21	HCV inh inconclusive, HCMV antiviral -73, Pf growth 48h inconclusive, Pf growth 96h inconclusive
COc1ccccc1OC(C)C(=O)Nc1nc(-c2ccc(S(=O)(=O)N3CCOCC3)cc2)cs1 (stereo unspecified)	HCV inh inconclusive, Pf growth 48h inconclusive, Pf growth 96h 12µM
COc1ccc(C2=NN(C(=O)CN3CCCC3)C(c3ccc(OC)cc3)C2)cc1 (stereo unspecified)	Pf growth 48h inconclusive, Pf growth 96h inconclusive
